Reference: PubChem BioAssay AID463173 (ICCB-Longwood Screening Facility, Harvard Medical School, 2010)
About 4,300 (8.3%) of roughly 52,000 compounds were called active. This is one part of a sample in which actives are shown more often than they occur. A number with no mark means an inactive call. Rule as the data show it: active = survival mostly below about 52% (no sharp cut-off); inactive = mostly above about 56%.

These compounds were tested on DeltatarO mutant (assay: growth inhibition of S. aureus wild type versus tarO mutant, primary screen, teichoic acid synthesis inhibitors, RN4220, OD600 (AID 463173)). Conditions: OD600, 18 h, active compounds read low, screened at 18.75 µg/mL (by protocol).
`COc1cccc(CNC(=O)CCc2c(C)nc3c(c(C)nn3-c3ccc(C)c(C)c3)c2C)c1` gave a survival of 67%.
Work on `CCOC(=O)c1cc2c(=O)n3ccccc3nc2n(CCOC)c1=NC(=O)c1c(-c2ccccc2Cl)noc1C` yielded a survival of 180%.
For `CN1CCN(CCNC(=O)c2cnn(-c3ccc(Cl)cc3)c2C2CCN(C(=O)OC(C)(C)C)CC2)CC1`, the survival was 69%.
In the case of `O=S(=O)(c1ccc2nc(Nc3cccc(F)c3)ccc2c1)N1CCCC1`, the survival is reported as 72%.
In the case of `CCOC(=O)c1cc(NC(=O)c2ccc(F)cc2)c(=O)n2c1oc1ccc(Cl)cc12`, the survival is reported as 127%.
Work on `Cc1cccc(NC(=O)CN2C(=O)c3ccccc3Sc3ncccc32)c1C` yielded a survival of 90%.
In the case of `COc1ccc(Cl)cc1NC(=O)CN(c1cc(C)cc(C)c1)S(=O)(=O)c1c(C)n[nH]c1C`, the survival is reported as 9% (active).
Compound `CCc1ccc(NC(=O)CSc2nc3ccccc3c(=O)n2CCNC(C)=O)cc1` has a survival of 87%.
`CCOc1ccc(C(=O)N2CC(=O)Nc3ccc(C)cc3C2c2ccc(F)cc2)cc1OCC` (stereo unspecified) gave a survival of 67%.
For `COc1ccc(NC(=O)Cn2c(SCc3ccc(C)cc3)nc3cccnc32)c(OC)c1`, the survival was 82%.
With `CCOCCCNC(=O)C(c1ccccc1)N1Cc2ccccc2C1=O` (stereo unspecified) the survival was 96%.
`CCN(C(=O)CSc1nc2ccccc2n1CC(=O)Nc1ccc(F)cc1F)c1ccccc1` gave a survival of 77%.
With `Cc1ccc(-c2cn3cccc(C)c3n2)cc1NS(=O)(=O)c1ccccc1` the survival was 41% (active).
`COc1cccc(C2C(C(=O)Nc3ccc(C)cc3C)=C(C)Nc3c(C(=O)Nc4cccc(C)c4)cnn32)c1OC` (stereo unspecified) showed a survival of 94%.
`CC(C)(Oc1ccc(Cl)cc1)C(=O)Nc1ccc(-c2nc3ncccc3o2)cc1` gave a survival of 52%.
`COc1ccc(N2CC(NC(=O)c3ccco3)CC2=O)cc1OC` (stereo unspecified) gave a survival of 89%.
In the case of `COc1ccc(S(=O)(=O)c2cc3cc(C(C)(C)C)cc(O)c3oc2=O)cc1`, the survival is reported as 26% (active).
For `O=C(Cn1c(=O)n(CCCS(=O)(=O)C2CCCCC2)c(=O)c2ccccc21)Nc1ccccc1C(F)(F)F`, the survival was 91%.
In the case of `Cc1ccc(Cl)cc1NC(=O)Cn1c(=O)n(CCC(=O)N2CCc3ccccc3C2)c(=O)c2ccccc21`, the survival is reported as 102%.
In the case of `Cc1cccc(C(=O)Nc2ccc(-c3nc4cc(C(C)C)ccc4o3)cc2)c1`, the survival is reported as 34% (active).
`COc1ccc(-c2cc(C(F)(F)F)nc(S(=O)(=O)CCCC(=O)Nc3ccccc3C(F)(F)F)n2)cc1OC` showed a survival of 70%.
`COc1ccc(OC)c(NC(=O)C2CCN(S(=O)(=O)c3ccc4c(c3)CCCC(=O)N4)CC2)c1` was tested, and the survival was 88%.
`Cc1ccc(NC(=O)CCN2CCN(CCO)CC2)cc1C` showed a survival of 54%.
With `CC1CCN(S(=O)(=O)c2nnc(NC(=O)c3cccc(Cl)c3)s2)CC1` the survival was 23% (active).
`Cc1nn(CCC(=O)NCc2cccc(Br)c2)c(=O)c2nn(-c3ccccc3)c(C)c12` gave a survival of 92%.
In the case of `CCCCCNC(=O)c1ccc2c(c1)ncn2-c1cccc(C)c1`, the survival is reported as 0% (active).
For `COCCNc1nc2c(S(=O)(=O)c3ccc(C)c(C)c3)nnn2c2ccc(Cl)cc12`, the survival was 89%.
`CCOc1ccc(-c2nonc2NC(=O)c2ccco2)cc1` showed a survival of 79%.
For `Cc1ccc2c(c1)c(=O)c1ccccc1n2CCCC(=O)Nc1ccc(C)c(C)c1`, the survival was 43% (active).
`O=C(NCC(c1cccs1)S(=O)(=O)c1ccccc1)c1ccc(C(F)(F)F)cc1` (stereo unspecified) was tested, and the survival was 90%.
Work on `CCCc1nn2c(=O)cc(COC(=O)c3cccc(NC(=O)COc4ccc(F)cc4)c3)nc2s1` yielded a survival of 99%.
`O=C(Nc1ccccc1C(=O)OCc1cc(=O)n2ccsc2n1)c1ccccc1Cl` was tested, and the survival was 60%.
Compound `Clc1ccc2nc(Nc3ccccc3Cl)nc(-c3ccccc3)c2c1` has a survival of 75%.
`CCc1cc(C(=O)NC(C)c2ccccc2)no1` (stereo unspecified) was tested, and the survival was 60%.
For `CCOC(=O)Cc1ccc(NC(=O)N2CC(C)Oc3ccc(Cl)cc32)cc1` (stereo unspecified), the survival was 55%.
`CCOc1ccc(NC(=O)c2oc3ccccc3c2NC(=O)COc2cccc(OC)c2)cc1` was tested, and the survival was 78%.
In the case of `CCCCSc1nnc2[nH]c(=O)cc(C)n12`, the survival is reported as 99%.
Compound `CC(NC(=O)C1CCN(C(=O)c2ccc(-n3ccc4ccccc43)s2)CC1)c1ccccc1` (stereo unspecified) has a survival of 79%.
Compound `Cc1cccc(N(CC(=O)NCCSCc2ccccc2)S(=O)(=O)c2ccccc2)c1C` has a survival of 57%.
In the case of `COc1ccc(NC(=O)c2cnc(Nc3ccc(C)c(Cl)c3)c3ccccc23)cc1OC`, the survival is reported as 51%.
With `Cc1ccc(CCNC(=O)C2CCCN(Cc3nc(-c4cccc(Cl)c4)oc3C)C2)cc1` (stereo unspecified) the survival was 25% (active).
`CC(C)C(=O)Nc1c(C(=O)N2CCN(c3ccccc3F)CC2)oc2ccccc12` was tested, and the survival was 58%.
`COc1ccc2cc3cc(C(=O)Nc4ccccc4C)oc3nc2c1` gave a survival of 116%.
With `CCOC(=O)c1cnc(NCc2ccccc2OC)c2ccccc12` the survival was 89%.
For `COc1cccc(CNC(=O)C2CCN(c3nc4ccc(Cl)cc4[nH]3)CC2)c1`, the survival was 101%.
With `Cc1ccc(-c2cc(C(=O)NCc3ccccc3Cl)c3ccccc3n2)cc1C` the survival was 68%.
In the case of `CCOC(=O)Cc1ccc(NC(=O)N2CCC(CN3CCC(C)CC3)CC2)cc1`, the survival is reported as 81%.
`O=C(c1ccccc1)n1nc(-c2ccc(Cl)cc2)nc1NCc1ccco1` was tested, and the survival was 23% (active).
`CCOC(=O)C1CCN(C(=O)Cn2ncc3c([nH]c4ccccc43)c2=O)CC1` was tested, and the survival was 25% (active).
In the case of `Cn1c(=O)n(CCc2ccccc2)c(=O)c2c1nc1n2CCN1c1ccc(Cl)cc1`, the survival is reported as 76%.
`O=C(NCc1ccc(Cl)cc1)c1cc2ccccc2o1` was tested, and the survival was 61% (active).
In the case of `CCc1ccc(S(=O)(=O)Nc2ccc3c(c2)sc(=O)n3C)cc1`, the survival is reported as 91%.
`Cc1cccc(N2CCN(C(=O)Cn3nc(C)n4cccc4c3=O)CC2C)c1` (stereo unspecified) gave a survival of 90%.
Work on `Cc1nnc2c3ccccc3nc(Nc3cccc(O)c3)n12` yielded a survival of 101%.
For `CC(=O)c1ccc(NC(=O)c2cc3c([nH]c2=O)CC(c2ccccc2)CC3=O)cc1` (stereo unspecified), the survival was 63%.
`Cc1cccc(CCNC(=O)c2sc3nc4n(c(=O)c3c2C)CCCC4)c1` showed a survival of 85%.
`CCCCN1C(=O)c2[nH]nc(-c3ccccc3O)c2C1c1ccc(OCc2ccccc2)c(OC)c1` (stereo unspecified) was tested, and the survival was 35% (active).
With `CCOC(=O)c1ccc(Nc2nc(C)cc(C)n2)cc1` the survival was 85%.
`CC(=O)N1CCCc2cc(S(=O)(=O)N3CCC(N(C)C(C)C)CC3)ccc21` was tested, and the survival was 94%.
In the case of `CN1C(=O)/C(=C/C=C2/Sc3ccccc3N2CCO)SC1=S`, the survival is reported as 108%.
`COc1cccc2cc(C(=O)N3CCN(c4cc(C)ccc4C)CC3)c(=O)oc12` was tested, and the survival was 56%.
With `COc1ccccc1CNc1ncnc2c1nc1n2CCCC1` the survival was 80%.
`Cc1nnc(NC(=O)c2nc(S(=O)(=O)Cc3ccccc3)ncc2Cl)s1` was tested, and the survival was 48% (active).
`CC(C)N(Cc1nc(-c2ccc(Cl)cc2)no1)C(=O)c1ccc(C(C)(C)C)cc1` was tested, and the survival was -1% (active).
Compound `Cc1cc(=O)c2cc(C(=O)Nc3ccccc3C)ccc2[nH]1` has a survival of 84%.
`O=C(CSc1nnc(-c2ccc3c(c2)OCO3)o1)Oc1ccccc1` gave a survival of 87%.
In the case of `Cc1cccc(Oc2ccc(NC(=O)CCC(=O)OCC(=O)c3ccc(Br)cc3)cc2)c1C`, the survival is reported as 68%.
`COc1ccc(-c2nn3c(-c4ccccc4C)nnc3c3ccccc23)cc1` was tested, and the survival was 2% (active).
For `COc1ccc(CNC(=O)c2cnn(-c3ccccc3)c2-n2cccc2)cc1OC`, the survival was 113%.
`COc1ccccc1NC(=O)c1oc2ccccc2c1NC(=O)Cc1ccccc1` gave a survival of 78%.
In the case of `Cc1ccc(NC(=O)CSc2nc3n[nH]c(C)c3c(=N)n2-c2ccccc2C)cc1C`, the survival is reported as 77%.
`CC(C)c1ccc(-c2nnn(CC(=O)OC3CCCCC3)n2)cc1` gave a survival of 87%.
Work on `CCOc1ccc(N2CC(c3nc4ccccc4n3CCCOc3ccccc3OC)CC2=O)cc1` (stereo unspecified) yielded a survival of 81%.
Work on `O=C(CSc1oc(-c2ccco2)nc1S(=O)(=O)c1ccc(Br)cc1)c1ccc(Cl)cc1` yielded a survival of 52%.
Compound `Cc1ccc(Cl)cc1NC(=O)Nc1cccc(OCc2cc(=O)n3ccccc3n2)c1` has a survival of 72%.
`COc1ccccc1OCC(=O)Nc1c(C(=O)c2ccc(C)cc2)oc2ccccc12` gave a survival of 82%.
Work on `O=C(NCCc1ccc(Cl)cc1)C1COc2ccccc2C1` (stereo unspecified) yielded a survival of 69%.
In the case of `CCN(C(=O)CSc1nc2ccccc2n1Cc1ccc(F)cc1Cl)c1ccccc1`, the survival is reported as 77%.
For `COc1c(Cl)cc(Cl)cc1C(=O)Nc1cccc2cccnc12`, the survival was 143%.
`COc1cccc2c(=O)cc(C)[nH]c12` was tested, and the survival was 88%.
`O=C1COc2cc(S(=O)(=O)NCc3ccco3)c(Cl)cc2N1` showed a survival of 98%.
For `CC(=O)N(Cc1ccccc1)Cc1cc2cc(C)ccc2n2nnnc12`, the survival was 77%.
`COc1ccc(N(CC(=O)Nc2cc(Cl)ccc2C)S(=O)(=O)c2c(C)noc2C)cc1` showed a survival of 51%.
`COc1ccc(NC(=O)NCCc2c(C)nn(C)c2C)c(OC)c1` gave a survival of 90%.
Compound `Cc1cccc(-c2cc3nc(-c4ccccc4)cc(=O)n3[nH]2)c1` has a survival of 97%.
`COc1ccc(CCNC(=O)CCS(=O)(=O)c2cc3c(cc2Cl)NC(=O)CO3)cc1OC` was tested, and the survival was 90%.
`COc1cc(NC(=O)CSc2nc(-c3ccco3)cc(C(F)(F)F)n2)cc(OC)c1OC` showed a survival of 54%.
For `Cc1c(NC(=O)c2cc(-c3ccccc3O)on2)c(=O)n(-c2ccccc2)n1C`, the survival was 51% (active).
`Clc1ccc(NCCC2=CCCCC2)nn1` showed a survival of 84%.
`CCn1c(=O)cc(OCC(=O)N(C)c2ccc(OC)cc2)c2ccccc21` was tested, and the survival was 72%.
Work on `Cc1nc2c3ccccc3nc(NNC(=O)CCC(=O)O)n2n1` yielded a survival of 94%.
